The structures appear in SMILES notation. The whole screen tested about 73,000 compounds, of which about 1,800 (2.5%) were called active. Entries that show only a call come without a potency. Another 13% or so got no clear call; they are omitted. Calls follow the shape of the dose curve; as a rule, active = well fitted activation curve with a large enough effect; inconclusive = small, poorly fitted or top-dose-only effect; inactive = no such curve, though single readings can be large or run the other way. For the sample, actives were picked, then their nearest neighbours and some compounds at random.

These results are taken from PubChem BioAssay AID938 (National Center for Advancing Translational Sciences (NCATS), 2007).
Potency is read from the fitted curve at half-maximal effect.

This experiment in a line: qHTS Assay for Agonists of the Thyroid Stimulating Hormone Receptor: Activators of Intracellular cAMP Concentrations in Parental HEK 293. Also: nearly all actives have a fitted effect of over 55% in size. Conditions: parental HEK293 CNG cAMP sensor, membrane potential fluorescence; series mostly up to 57.1 µM. The source says: NIH Chemical Genomics Center [NCGC]
NIH Molecular Libraries Screening Centers Network [MLSCN]
PI Name: Dr. Marvin Gershengorn
This cell based assay utilized a cyclic nucleotide gated ion channel (CNG) as a biosensor for cAMP induction. HEK 293 cells stably expressing the modified CNG were purchased from BD biosciences (http://www.atto.com/products/actone/features_benefits.shtml) . Stimulation of cAMP production causes the CNG to open and subsequent membrane depolarization to occur. A fluorescent membrane potential dye (BD biosciences) was utilized to detect cAMP stimulation in cells.
The cells were maintained in DMEM medium (Invitrogen) containing 10 % FBS (Hyclone), 100 units/ml Penicillin, 100 ug/ml Streptomycin (Invitrogen), and 250 ug/ml Geneticin (Invitrogen) and 1 ug/ml Puromycin (Invitrogen) at 37C in 5% CO2. This assay was used as a counterscreen to "qHTS Assay for Agonists of the Thyroid Stimulating Hormone Receptor", to control for compounds signaling through endogenous receptors and other targets of HEK 293 cells.
NCGC Assay Protocol Summary:
High Throughput Screening. Freshly passaged cells were dispensed into 1536-well assay plates at 4 ul/well in DMEM containing phenol red (Invitrogen), 10% FCS (Hyclone), and 100 units/ml Penicillin, 100 ug/ml Streptomycin (Invitrogen) and incubated at 37 C with 5% CO2 for 20 to 36 hrs before the robotic screening. The screen was initiated by addition of 4 ul/well membrane potential dye containing 100 uM RO 20-1724 (Sigma Aldrich), followed by 60 min incubation at room temperature to allow for dye equilibration across the cell membrane. 23 nl/well compound or control was then added to the assay plates, which were incubated for additional 30 min before reading a Envision fluorescence plate reader (Perkin Elmer) in bottom-read mode for fluorescence intensity (emission at 590 nm).
Keywords: cAMP, CNG Ion Channel, quantitative high throughput screening, qHTS, HTS, probe identification, CNG, cAMP, cyclic nucleotide gated ion channel PubChem
On to `COc1ccccc1N(C(=O)Cn1nnc2ccccc21)C(C(=O)NCc1ccco1)c1ccc(C)o1` (configuration not stated), for which the Potency is 3.98 µM (active).

Consider `COc1ccc(CCNC(=O)c2cc3sccc3n2C)cc1OC`, for which the Potency entry was “inactive”.

In the case of `COc1ccccc1NC(=O)C1=C(C)Nc2nnnn2C1c1cccc(Br)c1` (configuration not stated), the Potency entry was “inactive”.

Take `c1ccc2nc(C3=NCCN3)cnc2c1`: the Potency entry is “inactive”.

For the compound `Cc1ccc(C(=O)Nc2nnc(-c3ccncc3)s2)o1`, the Potency entry was “inactive”.

As for `NC(=O)COc1ccc2c3c(c(=O)oc2c1)CCCCC3`, the Potency result was “inactive”.

As to `CCOc1ccc(Nc2oc(Cc3ccccc3)nc2C#N)cc1`, the Potency result is “inactive”.

Regarding `Cc1cccc(OCc2nnc(SCc3nc4cc(C(F)(F)F)ccc4c(=O)[nH]3)o2)c1`, the Potency entry is “inactive”.

As for `COc1ccc(CCN(Cc2cc3cccc(C)c3[nH]c2=O)C(=O)N2CCCC2)cc1OC`, the Potency result is “inactive”.

As to `Cc1cc(C)cc(C#CC2C=CC(Oc3ccc(C4CCCC4)cc3)C(CO)O2)c1` (configuration not stated), the activation was 16.7% [at 11.4 µM] (inactive).

For `CC1CCN(C(=O)Cn2cc(C(=O)c3ccco3)c3ccccc32)CC1`, the Potency was 20 µM (active).

Regarding `CCCNC(=O)OC[C@@H]1O[C@H](c2ccccc2)C=C[C@@H]1Oc1ccc(OC)cc1`, the activation is 1.38% [at 11.4 µM] (inactive).

As for `O=c1c(CCc2ccccc2)nc2cncnc2n1C1CC1`, the Potency entry is “inactive”.

As for `CC[C@@H]1Cc2cc(O)ccc2C2=C1c1ccc(O)cc1C[C@H]2CC`, the Potency was 6.31 µM (active).

For the compound `CCOC(=O)C1CCCN(C(=O)C2CCN(c3nnc(-n4cccc4)s3)CC2)C1` (configuration not stated), the Potency entry was “inactive”.

`CCN(CC)CCCCn1c(-c2ccccc2)nc2c(N3CCOCC3)nc(C)nc21`: the Potency entry is “inactive”.

As to `C[C@@H]1O[C@@H](O[C@@H]2[C@@H](O)[C@H](OCCc3ccc(O)c(O)c3)O[C@H](CO[C@@H]3O[C@H](CO)[C@@H](O)[C@H](O)[C@H]3O)[C@H]2OC(=O)/C=C/c2ccc(O)c(O)c2)[C@H](O)[C@H](O)[C@H]1O`, the Potency result is “inactive”.

`COC(=O)[C@@H]1CC[C@H](C)[C@@H](c2ccc(C)cc2)N1C(=O)c1ccc(/C=N\OC[C@@H](O)COCc2ccco2)cc1`: the activation was 44.4% [at 11.4 µM] (inactive).

On to `Cc1cc(/C=N/n2cnnc2)c(C)n1-c1cccc(C(=O)O)c1`, for which the Potency result was “inactive”.

Turning to `CCOC(=O)N1CCN(C(=O)c2ccc(CN(c3ccc(C)c(C)c3)S(C)(=O)=O)cc2)CC1`, the Potency result was “inactive”.

For `COC(=O)CSC1=C(C#N)C(c2ccccc2OC)C(C(=O)OC)C(=O)N1` (configuration not stated), the activation was -3.31% [at 11.4 µM] (inactive).

For `COc1cc(-c2nn3c(-c4cccc(C)c4)nnc3s2)cc(OC)c1OC`, the Potency result is “inactive”.

On to `CCc1ccc(-c2nnn(Cc3nc4ccccc4s3)n2)cc1`, for which the Potency was 15.8 µM (active).

For `COC(=O)[C@@H](NC(=O)NCc1cccc(OC)c1)C(C)C`, the Potency entry was “inactive”.

`O=C(O)CC(C(=O)O)C(CC(=O)O)C(=O)O` (configuration not stated): the Potency result is “inactive”.

Regarding `CC(=O)OCC(=O)[C@@]1(O)CC[C@@H]2[C@H]3CCC4=CC(=O)C=C[C@]4(C)[C@]3(F)[C@@H](O)C[C@@]21C`, the Potency entry was “inactive”.

Regarding `Cn1cccc1C1(C(F)(F)F)NCCNC1=O` (configuration not stated), the Potency entry was “inactive”.

In the case of `CC(C)n1c(SCC(=O)Nc2ccccc2N2CCCCC2)nc2c1c(=O)n(C)c(=O)n2C`, the Potency was 20 µM (active).

For the compound `NC(=O)CSC1=Nc2ccccc2C2=NC(CCC(=O)NCc3ccc(F)cc3)C(=O)N12` (configuration not stated), the Potency entry is “inactive”.

As for `Cc1nn(Cc2ccccc2)c(Cl)c1C(=O)OC1CCOC1=O` (configuration not stated), the Potency entry was “inactive”.

As to `Cc1cc(OCC(=O)O)c(Cl)cc1Cl`, the activation was 18.1% [at 11.4 µM] (inactive).

On to `COCc1nnc(NC(=O)CS(=O)(=O)Cc2ccccc2)s1`, for which the Potency result is “inactive”.

For `O=C1C(c2ccccn2)=[N+]([O-])c2ccccc21`, the Potency entry was “inactive”.

Regarding `COC(=O)C1C(=O)c2c([nH]c(C(=O)OCCSC)c2C)CC1C` (configuration not stated), the Potency result was “inactive”.

As to `COc1ccc(C2=NOC(C(=O)NCc3ccco3)C2)cc1OC` (configuration not stated), the activation is 8.46% [at 2.29 µM] (inactive).

For the compound `COC(=O)[C@@]1(Cc2ccc(OC)cc2)[C@H]2c3cc(C(=O)N4CCCC4)n(Cc4ccc(OC(F)(F)F)cc4)c3C[C@H]2CN1C(=O)c1ccccc1`, the Potency was 2.51 µM (active).

On to `O=C(Nc1ccc(Oc2ccccc2)cc1)c1ccco1`, for which the Potency result was “inactive”.

Take `O=C(CNCCO)NC12CC3CC(CC(C3)C1)C2`: the Potency entry was “inactive”.

`CCc1cccc(C)c1NC(=O)CSc1nnc(-c2ccco2)n1N`: the Potency entry was “inactive”.

Regarding `O=C1CSC(c2cccc(F)c2)N1c1ccccc1F` (configuration not stated), the Potency entry was “inactive”.

`CCOc1ccc(CN(Cc2ccco2)C(c2cccs2)c2nnnn2C(C)(C)C)cc1` (configuration not stated): the Potency entry was “inactive”.

Take `O=C(c1cccc(F)c1)N1CCC2(CC1)CCN(c1ccccc1)CC2`: the Potency entry was “inactive”.

Turning to `Cc1ccc(S(=O)(=O)NCC(=O)OCC(=O)N2CCc3ccccc32)cc1`, the Potency entry is “inactive”.

Regarding `N#Cc1ccc(C(c2nnnn2CCc2ccccc2)N2CCCCCC2)cc1` (configuration not stated), the Potency is 15.8 µM (active).

For the compound `CCCOc1ccccc1C1CC(=O)Nc2cc3c(cc21)OCO3` (configuration not stated), the Potency was 7.94 µM (active).

In the case of `CCC(C)(C)n1nnnc1C(c1cccs1)N1CCN(Cc2ccccc2)CC1` (configuration not stated), the Potency was 12.6 µM (active).

For `O=C(c1csnn1)N1CCC[C@@]2(CCN(Cc3nccs3)C2)C1`, the Potency is 3.98 µM (active).
